This passage reports cell viability and kynurenine production results from the supplement of paper PMC13094657.

± gives the standard deviation of the averaged measurements.

The test system of assay [1] is MDA-MB-231. Kind of assay: cell viability relative to vehicle unstimulated control (fraction); higher = more viable cells. Particulars: pre-treatment time: 18 h then 24 h IFNg/TNF.
The subject of assay [2] is MDA-MB-231. Kind of assay: kynurenine production, fold change vs DMSO IFNg/TNF control; higher = more kynurenine produced (less inhibition). Particulars: pre-treatment time: 18 h then 24 h IFNg/TNF. The procedure, abridged: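 Fold change over cytokine-stimulated vehicle wells on the same plate is the measure used for kynurenine production, averaged across duplicate plates in the first screening round. MDA-MB-231 cells, seeded 24 h beforehand at 7 × 10^4/well in 96-well plates, were pre-treated 18 h with each natural product in 0.1% DMSO and stimulated 24 h at 37°C with IFNγ (1 U/ml) and TNF (6.25 ng/ml). Supernatants were read at 492 nm following trichloroacetic acid and p-dimethylaminobenzaldehyde treatment, against 0–100 μM standards.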
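Wherever cell viability relative to vehicle unstimulated control is given: viability of the cells left after supernatant collection, read with Deep Blue dye added for 4 h, as absorbance at 570 nm minus 600 nm.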

`COC(=O)[C@@H]1C[C@@]23C4=C(CC[C@@H]5CN6C[C@@H](C)[C@@H](C[C@@H](OC(C)=O)[C@@]52COC(C)=O)[C@]63O)CC[C@@H]41` [Yuzurimine] (compound dose: 10 uM): the cell viability in assay [1] came to 1.04 ± 0.029. Besides, in assay [2], the kynurenine production amounted to 0.756 ± 0.07.
Consider `CC1(C)CC[C@]2(C(=O)O)CCC3=C([C@@H](CCl)C[C@@H]4[C@@]5(C)C[C@H](O)[C@H](O)[C@@](C)(C(=O)O)[C@@H]5CC[C@@]34C)[C@@H]2C1` [Tenuigenin] (compound dose: 10 uM), for which the cell viability in assay [1] was 0.983 ± 0.068. Also, in assay [2], the kynurenine production was found to be 0.952 ± 0.2.
Turning to `C=C1C[C@@]23CC[C@H]4[C@@](C)(CCC[C@@]4(C)C(=O)O[C@@H]4O[C@H](CO)[C@@H](O)[C@H](O[C@@H]5O[C@H](CO)[C@@H](O)[C@H](O)[C@H]5O)[C@H]4O[C@@H]4O[C@H](CO)[C@@H](O)[C@H](O)[C@H]4O)[C@@H]2CC[C@]1(O[C@@H]1O[C@H](CO)[C@@H](O)[C@H](O[C@@H]2O[C@H](CO)[C@@H](O)[C@H](O)[C@H]2O)[C@H]1O[C@@H]1O[C@H](CO)[C@@H](O)[C@H](O)[C@H]1O)C3` [Rebaudioside M] (compound dose: 10 uM), the cell viability in assay [1] worked out at 0.939 ± 0.012. The kynurenine production in assay [2] is 0.742 ± 0.12.
Turning to `CC(=O)OCC1=CO[C@@H](OC(=O)CC(C)C)[C@H]2C1=C[C@H](OC(=O)CC(C)C)[C@]21CO1` [Valepotriate] (compound dose: 10 uM), in assay [1], the cell viability was determined as 0.185 ± 0.028. Also, the kynurenine production in assay [2] was 0.321 ± 0.04.
Regarding `C=C(C(=O)O)[C@@H]1CC[C@@H](C)[C@@H]2CCC(C)=C[C@@H]21` [Artemisic acid] (compound dose: 10 uM), in assay [1], the cell viability amounted to 0.828 ± 0.3. In assay [2], the kynurenine production is 0.594 ± 0.14.
On to `CC(=O)OCC1=CO[C@@H](OC(=O)CC(C)C)[C@H]2C1=C[C@H](OC(=O)CC(C)(C)OC(C)=O)[C@]21CO1` [Acevaltrate] (compound dose: 10 uM), for which the cell viability in assay [1] is 0.474 ± 0.047. Besides, the kynurenine production in assay [2] was 0.171 ± 0.011.
The matching figures for `CC(=O)O[C@H]1C(=O)[C@@]2(C)[C@H]([C@H](OC(=O)c3ccccc3)[C@]3(O)C[C@H](OC(=O)[C@H](O)[C@@H](NC(=O)c4ccccc4)c4ccccc4)C(C)=C1C3(C)C)[C@]1(OC(C)=O)CO[C@@H]1C[C@@H]2O` [Paclitaxel] (compound dose: 10 uM): 0.827 ± 0.035 and 0.317 ± 0.017.
With `O[C@@H]1[C@@H](O)[C@@H](OC/C=C/c2ccccc2)O[C@H](CO[C@@H]2OC[C@H](O)[C@H](O)[C@H]2O)[C@H]1O` [Rosavin] (compound dose: 10 uM), the cell viability in assay [1] came to 1.003 ± 0.0045. Also, in assay [2], the kynurenine production stood at 0.882 ± 0.2.
Turning to `CC(C)=CCC/C(C)=C/C=O` [Citral] (compound dose: 10 uM), the cell viability in assay [1] was 0.922 ± 0.019. Moreover, the kynurenine production in assay [2] worked out at 0.864 ± 0.074.
In the case of `CC1(C)[C@@H](O)CC[C@]2(C)[C@H]3CC=C4[C@@H]5C[C@@]6(C)C[C@H](OC6=O)[C@]5(C)CC[C@@]4(C)[C@]3(C)CC[C@@H]12` [Wilforlide A] (compound dose: 2 uM), the cell viability in assay [1] was 0.877 ± 0.047. In addition, the kynurenine production in assay [2] was 0.834 ± 0.13.
Regarding `C=C(C)[C@@H]1CC[C@]2(C)CC[C@]3(C)[C@H](CC[C@@H]4[C@@]5(C)CC[C@H](O)C(C)(C)[C@@H]5CC[C@]43C)[C@@H]12` [Lupeol] (compound dose: 2 uM), the cell viability in assay [1] came to 0.861 ± 0.041. In addition, in assay [2], the kynurenine production was determined as 0.921 ± 0.085.
As for `COC(=O)C1=CO[C@@H](O[C@@H]2O[C@H](CO)[C@@H](O)[C@H](O)[C@H]2O)[C@H]2[C@@H]1[C@H](O)C[C@]2(C)O` [Shanzhiside methyl ester] (compound dose: 10 uM), in assay [1], the cell viability came out at 1.007 ± 0.0034. Moreover, the kynurenine production in assay [2] worked out at 0.998 ± 0.16.
With `CC[C@@H](C(=O)[C@@H](C)[C@@H](O)[C@H](C)CCc1ccc(C)c(O)c1C(=O)O)[C@H]1O[C@](CC)([C@H]2CC[C@](O)(CC)[C@H](C)O2)C[C@@H]1C` [Lasalocid] (compound dose: 10 uM), the cell viability in assay [1] amounted to 0.877 ± 0.017. Also, the kynurenine production in assay [2] came out at 0.509 ± 0.022.
`CC(C)=CCC[C@](C)(O)[C@H]1CC[C@]2(C)[C@@H]1[C@H](O)C[C@@H]1[C@@]3(C)CC[C@H](O)C(C)(C)[C@@H]3[C@@H](O[C@@H]3O[C@H](CO)[C@@H](O)[C@H](O)[C@H]3O[C@@H]3O[C@H](CO)[C@@H](O)[C@H](O)[C@H]3O)C[C@]12C` [Ginsenoside Rf] (compound dose: 10 uM): the cell viability in assay [1] stood at 0.9642 ± 0.0068. In assay [2], the kynurenine production came to 0.749 ± 0.17.
In the case of `CC1=CC23C(=O)C(C=C4COC(C)(C)OC4C2(O)C1O)C1C(CC3C)C1(C)C` (stereo not drawn) [Ingenol-5,20-acetonide] (compound dose: 10 uM), the cell viability in assay [1] is 0.948 ± 0.042. The kynurenine production in assay [2] was 1.07 ± 0.082.
On to `COC(=O)C1=CO[C@@H](O[C@@H]2O[C@H](CO)[C@@H](O)[C@H](O)[C@H]2O)[C@@H]2[C@H](C)O[C@@H](O)C[C@H]12` [Morroniside] (compound dose: 10 uM), for which, in assay [1], the cell viability is 1.015 ± 0.0011. Further, in assay [2], the kynurenine production was found to be 1.22 ± 0.21.
In the case of `COc1ccc2cc1Oc1ccc(cc1)C[C@H]1c3cc(c(OC)cc3CCN1C)Oc1c(OC)c(OC)cc3c1[C@H](C2)N(C)CC3` [Tetrandrine] (compound dose: 10 uM), in assay [1], the cell viability was 1.047 ± 0.0084. The kynurenine production in assay [2] turned out to be 1.11 ± 0.024.
For `CC1(C)CC[C@]2(C(=O)O)CC[C@]3(C)C(=CC[C@@H]4[C@@]5(C)CCC(=O)C(C)(C)[C@@H]5CC[C@]43C)[C@@H]2C1` [Oleanonic acid] (compound dose: 10 uM), the cell viability in assay [1] is 0.957 ± 0.031. Besides, the kynurenine production in assay [2] was found to be 1.136 ± 0.0017.
For the compound `CC=C1[C@H](O[C@@H]2O[C@H](CO)[C@@H](O)[C@H](O)[C@H]2O)OC=C(C(=O)OC)[C@H]1CC(=O)OC[C@H]1O[C@@H](OCCc2ccc(O)cc2)[C@H](O)[C@@H](O)[C@@H]1O` (stereo in doubt) [Specnuezhenide] (compound dose: 10 uM), the cell viability in assay [1] came to 1 ± 0.026. For the same compound, the kynurenine production in assay [2] stood at 0.905 ± 0.21.
As to `CC12CCC(CC1=O)C2(C)C` (stereo not drawn) [(+)-Camphor] (compound dose: 10 uM), in assay [1], the cell viability is 1 ± 0.016. In addition, the kynurenine production in assay [2] is 0.98 ± 0.25.
`C[C@H]1[C@H](C)CC[C@]2(C(=O)O)CC[C@]3(C)C(=CC[C@@H]4[C@@]5(C)CC[C@H](O)C(C)(C)[C@@H]5CC[C@]43C)[C@H]12` [3-Epiursolic Acid] (compound dose: 10 uM): the cell viability in assay [1] was determined as 1.02 ± 0.045. Moreover, the kynurenine production in assay [2] was 0.649 ± 0.08.
For `CC(C)=CCC[C@@](C)(O)[C@H]1CC[C@]2(C)[C@@H]1[C@H](O)C[C@@H]1[C@@]3(C)C[C@@H](O)[C@H](O[C@@H]4O[C@H](CO)[C@@H](O)[C@H](O)[C@H]4O[C@@H]4O[C@H](CO)[C@@H](O)[C@H](O)[C@H]4O)C(C)(C)[C@@H]3CC[C@]12C` [Gypenoside LI] (compound dose: 10 uM), the cell viability in assay [1] came to 0.936 ± 0.084. The kynurenine production in assay [2] was determined as 0.724 ± 0.1.
With `C=C1C(=O)O[C@H]2C1CC[C@@](C)(O)C13C=CC(C)(C21)C1(C3)C(=O)O[C@@H]2C3C(C)=CCC3[C@](C)(O)[C@H](OC(C)=O)CC21` (stereo partly drawn) [Handelin] (compound dose: 10 uM), the cell viability in assay [1] is 0.83 ± 0.29. Besides, the kynurenine production in assay [2] stood at 0.709 ± 0.3.
Take `CC(CCC(OC1OC(CO)C(O)C(O)C1OC1OC(CO)C(O)C(O)C1O)C(C)(C)O)C1CCC2(C)C3CC=C4C(CCC(OC5OC(CO)C(O)C(O)C5O)C4(C)C)C3(C)C(O)CC12C` (stereo not drawn) [Mogroside III-E] (compound dose: 10 uM): in assay [1], the cell viability came to 1.08 ± 0.013. For the same compound, in assay [2], the kynurenine production came to 0.996 ± 0.3.
Regarding `C[C@@H]1O[C@@H](O[C@H]2[C@H](OC(=O)[C@]34CCC(C)(C)C[C@H]3C3=CC[C@@H]5[C@@]6(C)C[C@H](O)[C@H](O[C@@H]7O[C@H](CO)[C@@H](O)[C@H](O[C@@H]8O[C@H](CO)[C@@H](O)[C@H](O)[C@H]8O)[C@H]7O)C(CO)(CO)[C@@H]6CC[C@@]5(C)[C@]3(C)C[C@H]4O)OC[C@H](O)[C@@H]2O)[C@H](O)[C@H](O)[C@H]1O[C@@H]1OC[C@@H](O)[C@H](O[C@@H]2OC[C@](O)(CO)[C@H]2O)[C@H]1O` [Platycodin D2] (compound dose: 10 uM), the cell viability in assay [1] was 0.7561 ± 0.0061. Moreover, in assay [2], the kynurenine production came out at 0.301 ± 0.043.
In the case of `CC(C)=CCC[C@@H](C)[C@@H]1CC[C@]2(C)C3=C(CC[C@@]12C)[C@@]1(C)CC[C@H](O)C(C)(C)[C@@H]1CC3` [Euphol] (compound dose: 10 uM), in assay [1], the cell viability amounted to 0.977 ± 0.051. The kynurenine production in assay [2] was 1.008 ± 0.0013.
In the case of `CC(C)c1ccc2c(c1)CC[C@H]1[C@](C)(C(=O)O)CCC[C@]21C` [Dehydroabietic acid] (compound dose: 10 uM), in assay [1], the cell viability worked out at 1.008 ± 0.0086. Moreover, the kynurenine production in assay [2] turned out to be 0.713 ± 0.23.
For `C/C=C(/C)C(=O)O[C@H]1C(C)=C[C@]23C(=O)[C@@H](C=C(CO)[C@@H](O)[C@]12O)[C@H]1[C@@H](C[C@H]3C)C1(C)C` [Ingenol 3-Angelate] (compound dose: 10 uM), in that order: 0.958 ± 0.11 and 0.979 ± 0.16.
For the compound `C=C(C)C1CC=C(C)[C@@H](O)C1` (stereo partly drawn) [Carveol] (compound dose: 10 uM), the cell viability in assay [1] turned out to be 1.07 ± 0.081. Besides, the kynurenine production in assay [2] was determined as 0.801 ± 0.38.
Turning to `COC(=O)C1=CO[C@@H](O[C@@H]2O[C@H](CO)[C@@H](O)[C@H](O)[C@H]2O)[C@@H]2C(CO)=C[C@H](O)[C@H]12` [Methyl deacetylasperulosidate] (compound dose: 10 uM), in assay [1], the cell viability stood at 0.956 ± 0.085. Besides, the kynurenine production in assay [2] was 1.15 ± 0.1.
The matching figures for `C=C1[C@H](OC(C)=O)[C@@H](OC(C)=O)[C@@H](OC(C)=O)C(C)(C)/C=C/[C@H](C)[C@H](OC(C)=O)[C@@]2(O)C[C@@](C)(OC(C)=O)[C@H](OC(=O)c3ccccc3)[C@@H]2[C@H]1OC(C)=O` [Jatrophane 2] (compound dose: 10 uM): 1.08 ± 0.062 and 0.926 ± 0.049.
With `C=CCC(=NOS(=O)(=O)O)S[C@@H]1O[C@H](CO)[C@@H](O)[C@H](O)[C@H]1O` (stereo in doubt) [Sinigrin] (compound dose: 10 uM), the cell viability in assay [1] amounted to 0.933 ± 0.014. For the same compound, in assay [2], the kynurenine production came out at 1.04 ± 0.14.
Take `C[C@]1(OC(=O)/C=C/c2ccccc2)C[C@@H](O)[C@]2(O)C=CO[C@@H](O[C@@H]3O[C@H](CO)[C@@H](O)[C@H](O)[C@H]3O)[C@@H]21` [Harpagoside] (compound dose: 10 uM): the cell viability in assay [1] is 0.987 ± 0.013. In assay [2], the kynurenine production stood at 0.91 ± 0.17.
Regarding `C/C=C(/C)C(=O)O[C@H]1C(C)=C[C@]23C(=O)[C@@H](C=C(CO)[C@@H](O)[C@]12O)[C@H]1[C@@H](C[C@H]3C)C1(C)C` [Ingenol Mebutate] (compound dose: 10 uM), the cell viability in assay [1] was determined as 1.01 ± 0.026. Moreover, in assay [2], the kynurenine production came to 0.691 ± 0.18.
